Results on five molecules are retold here after PubChem BioAssay.

The nature of assay [1]: small molecules captured by biotinylated probe aFSTL3 – biochemical, small-molecule microarray, fluorescence 635/667, stem cell growth factor project, primary screen (AID 1064).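 Also: measures binding of the biotinylated anti-FSTL3 antibody to printed compounds.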 Particulars: higher = more signal.
The nature of assay [2]: binders from COS7 lysate, DM2A8 probe, primary screen, torsin A project, cell lysate, small-molecule microarray, fluorescence 635/667 (AID 1065). As to conditions: higher = more signal, COS7 lysate expressing mutant human TOR1A.
The nature of assay [3]: small molecules captured by biotinylated probe aFGF2 – biochemical, small-molecule microarray, fluorescence 635/667, stem cell growth factor project, primary screen (AID 1067).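 Also: measures binding of biotinylated aFGF2 protein to printed compounds on slides; z-score merges feature fluorescence and signal-to-noise across triplicate slides.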 As to conditions: higher = more signal.
The nature of assay [4]: small molecules captured by biotinylated probe aFGF10 – biochemical, small-molecule microarray, fluorescence 635/667, stem cell growth factor project, primary screen (AID 1071).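 Also: score merges 667 nm spot intensity and signal to noise from triplicate slides.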 Particulars: higher = more signal.
Assay [5] addresses Neurogenic locus notch homolog protein 2 (Homo sapiens) (UniProt Q04721). The experiment in a line: small molecules binding Notch2 protein – biochemical, small-molecule microarray, 635 nm fluorescence, stem cell growth factors, primary screen (AID 1073). Particulars: higher = more signal.
The target of assay [6] is Pro-neuregulin-1, membrane-bound isoform (Homo sapiens) (UniProt Q02297). Kind of assay: small molecules binding neuregulin-1 protein – biochemical, small-molecule microarray, fluorescence 635/667, psychiatric disease protein project, primary screen (AID 1075).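 Also: score combines 667 nm spot fluorescence with signal to noise.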 As to conditions: NRG1 binding, 635 nm fluorescence, higher = more signal.
Sequence of Pro-neuregulin-1, membrane-bound isoform (Homo sapiens) (Q02297 whole entry, looked up, the tested form may be a part, canonical isoform): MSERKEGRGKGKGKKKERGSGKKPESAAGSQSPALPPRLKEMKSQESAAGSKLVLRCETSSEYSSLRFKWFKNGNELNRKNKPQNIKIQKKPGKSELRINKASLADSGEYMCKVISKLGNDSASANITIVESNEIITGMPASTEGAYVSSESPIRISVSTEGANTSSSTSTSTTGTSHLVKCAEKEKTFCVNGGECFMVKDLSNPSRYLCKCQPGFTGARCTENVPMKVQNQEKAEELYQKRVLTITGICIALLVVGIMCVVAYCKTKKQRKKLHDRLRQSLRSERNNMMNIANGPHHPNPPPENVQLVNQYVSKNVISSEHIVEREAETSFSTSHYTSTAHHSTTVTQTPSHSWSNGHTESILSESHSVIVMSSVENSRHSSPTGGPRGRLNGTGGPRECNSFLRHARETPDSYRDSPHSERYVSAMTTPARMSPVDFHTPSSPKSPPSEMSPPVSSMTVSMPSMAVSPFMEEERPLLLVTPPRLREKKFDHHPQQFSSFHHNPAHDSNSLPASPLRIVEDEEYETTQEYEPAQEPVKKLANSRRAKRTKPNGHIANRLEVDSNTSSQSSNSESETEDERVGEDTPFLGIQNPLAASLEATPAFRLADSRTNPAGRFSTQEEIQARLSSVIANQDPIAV
Assay [7] has as its system Neuregulin-1 EGF-like domain. The experiment in a line: small molecules binding NRG1 EGF domain – biochemical, small-molecule microarray, 635 nm fluorescence, primary screen (AID 1081).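 Also: binding of the protein to compounds printed on small-molecule microarray slides.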 As to conditions: higher = more signal.
A short description of assay [8]: FRG1 expression reporter modulators in myotubes – cell-based, C2C12 myotubes, firefly/Renilla luciferase, luminescence, FRG1 inhibition for FSHD, primary screen (AID 1084). As to conditions: FRG1 promoter luciferase, higher = more signal, called active from +8 up or from −8 down.
Assay [9] can be described thus: small molecules captured by biotinylated probe aFST – biochemical, small-molecule microarray, fluorescence 635/667, stem cell growth factor project, primary screen (AID 1086).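 Also: score merges 667 nm fluorescence with signal-to-noise of each printed compound spot.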 As to conditions: higher = more signal.
Assay [10] in a line: binders of probe aHhip on microarray, primary screen, stem cell growth factor project, biochemical, small-molecule microarray, fluorescence 635/667 (AID 1087).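 Also: score merges spot fluorescence at 667nm with spot signal to noise ratio.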 As to conditions: higher = more signal.
The test system of assay [11] is PRMT1 (protein arginine N-methyltransferase 1). The experiment in a line: small molecules binding arginine methyltransferase PRMT1 – biochemical, small-molecule microarray, 635 nm fluorescence, primary screen (AID 1088).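 Also: binding of Prmt1 protein to compounds spotted on small-molecule microarray slides.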 Particulars: higher = more signal.
Assay [12] can be described thus: growth effects on S. cerevisiae YJM789 – YJM789 clinical isolate, OD600, 24 h, basal, primary screen (AID 1089).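 Also: growth of clinical yeast isolate S. cerevisiae YJM 789 seeded 1000 cells per well; test concentration not given here.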 As to conditions: higher = more signal, called active from +8 up or from −8 down.
A short description of assay [13]: S. pombe growth modifiers, basal conditions – strain 972, OD600, 24 h, no modulator, primary screen (AID 1090).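 Also: basal condition with compound alone and no growth modifier present; test concentration not given here.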 Particulars: S. pombe 972 growth, higher = more signal, called active from +8 up or from −8 down.
Assay [14] is described as follows: budding yeast growth modifiers under rapamycin – strain BY4716, OD600, 96 h, primary screen (AID 1091). Also: test concentration not given here. As to conditions: S. cerevisiae BY4716 + rapamycin, higher = more signal, called active from +8 up or from −8 down.
For assay [15], the target named is Torsin-1A-interacting protein 2 (Homo sapiens) (UniProt Q8NFQ8). The experiment in a line: small molecules binding lysate-expressed LULL1 – cell lysate, human LULL1 lysate, 635/667 nm fluorescence, primary screen (AID 1092).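 Also: probe is lysate of COS7 cells overexpressing human LULL1; score merges per-feature 667 nm fluorescence with signal-to-noise.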 As to conditions: small-molecule microarray, hLULL1 lysate binding, 635 nm fluorescence; higher = more signal.
Sequence of Torsin-1A-interacting protein 2 (Homo sapiens) (Q8NFQ8 whole entry, looked up): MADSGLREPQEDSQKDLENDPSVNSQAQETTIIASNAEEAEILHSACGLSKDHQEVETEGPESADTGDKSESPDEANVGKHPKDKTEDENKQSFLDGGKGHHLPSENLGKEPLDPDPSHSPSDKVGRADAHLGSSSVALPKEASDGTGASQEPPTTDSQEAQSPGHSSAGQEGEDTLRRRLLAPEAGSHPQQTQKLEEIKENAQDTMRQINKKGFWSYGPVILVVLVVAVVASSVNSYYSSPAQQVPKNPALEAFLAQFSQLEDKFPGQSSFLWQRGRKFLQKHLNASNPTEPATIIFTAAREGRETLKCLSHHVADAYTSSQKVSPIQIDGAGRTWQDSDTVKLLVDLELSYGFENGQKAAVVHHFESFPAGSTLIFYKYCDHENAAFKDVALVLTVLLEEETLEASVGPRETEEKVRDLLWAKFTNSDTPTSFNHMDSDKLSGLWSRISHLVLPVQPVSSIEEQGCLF
A short description of assay [16]: optical density change of DRC41 E. coli – strain DRC41, OD650, 24 h, E. coli filamentation project, primary screen (AID 1093).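 Also: MC1000 strain lacking acrAB efflux and sulA so SOS filamentation is blocked; test concentration not given here.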 As to conditions: E. coli DRC41 growth, higher = more signal, called active from +8 up or from −8 down.
Assay [17] is described as follows: probe aLefty2 binding to arrayed compounds – biochemical, biotinylated probe, 635/667 nm fluorescence, primary screen (AID 1094).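 Also: score merges spot fluorescence near 667 nm with spot signal-to-noise ratio.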 Particulars: small-molecule microarray, higher = more signal.
Assay [18] relates to Noggin (protein binding on small-molecule microarray). Kind of assay: small molecules binding Noggin protein – biochemical, 635/667 nm fluorescence, primary screen (AID 1095).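 Also: score merges 667 nm feature fluorescence with signal to noise over triplicate slides.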 Particulars: 635 nm fluorescence, higher = more signal.
The target in assay [19] is Neurogenic locus notch homolog protein 3 (Homo sapiens) (UniProt Q9UM47). The experiment in a line: small molecules binding NOTCH3 protein – biochemical, 635/667 nm fluorescence, primary screen (AID 1096). As to conditions: small-molecule microarray, 635 nm fluorescence, higher = more signal.
Sequence of Neurogenic locus notch homolog protein 3 (Homo sapiens) (Q9UM47 whole entry, looked up): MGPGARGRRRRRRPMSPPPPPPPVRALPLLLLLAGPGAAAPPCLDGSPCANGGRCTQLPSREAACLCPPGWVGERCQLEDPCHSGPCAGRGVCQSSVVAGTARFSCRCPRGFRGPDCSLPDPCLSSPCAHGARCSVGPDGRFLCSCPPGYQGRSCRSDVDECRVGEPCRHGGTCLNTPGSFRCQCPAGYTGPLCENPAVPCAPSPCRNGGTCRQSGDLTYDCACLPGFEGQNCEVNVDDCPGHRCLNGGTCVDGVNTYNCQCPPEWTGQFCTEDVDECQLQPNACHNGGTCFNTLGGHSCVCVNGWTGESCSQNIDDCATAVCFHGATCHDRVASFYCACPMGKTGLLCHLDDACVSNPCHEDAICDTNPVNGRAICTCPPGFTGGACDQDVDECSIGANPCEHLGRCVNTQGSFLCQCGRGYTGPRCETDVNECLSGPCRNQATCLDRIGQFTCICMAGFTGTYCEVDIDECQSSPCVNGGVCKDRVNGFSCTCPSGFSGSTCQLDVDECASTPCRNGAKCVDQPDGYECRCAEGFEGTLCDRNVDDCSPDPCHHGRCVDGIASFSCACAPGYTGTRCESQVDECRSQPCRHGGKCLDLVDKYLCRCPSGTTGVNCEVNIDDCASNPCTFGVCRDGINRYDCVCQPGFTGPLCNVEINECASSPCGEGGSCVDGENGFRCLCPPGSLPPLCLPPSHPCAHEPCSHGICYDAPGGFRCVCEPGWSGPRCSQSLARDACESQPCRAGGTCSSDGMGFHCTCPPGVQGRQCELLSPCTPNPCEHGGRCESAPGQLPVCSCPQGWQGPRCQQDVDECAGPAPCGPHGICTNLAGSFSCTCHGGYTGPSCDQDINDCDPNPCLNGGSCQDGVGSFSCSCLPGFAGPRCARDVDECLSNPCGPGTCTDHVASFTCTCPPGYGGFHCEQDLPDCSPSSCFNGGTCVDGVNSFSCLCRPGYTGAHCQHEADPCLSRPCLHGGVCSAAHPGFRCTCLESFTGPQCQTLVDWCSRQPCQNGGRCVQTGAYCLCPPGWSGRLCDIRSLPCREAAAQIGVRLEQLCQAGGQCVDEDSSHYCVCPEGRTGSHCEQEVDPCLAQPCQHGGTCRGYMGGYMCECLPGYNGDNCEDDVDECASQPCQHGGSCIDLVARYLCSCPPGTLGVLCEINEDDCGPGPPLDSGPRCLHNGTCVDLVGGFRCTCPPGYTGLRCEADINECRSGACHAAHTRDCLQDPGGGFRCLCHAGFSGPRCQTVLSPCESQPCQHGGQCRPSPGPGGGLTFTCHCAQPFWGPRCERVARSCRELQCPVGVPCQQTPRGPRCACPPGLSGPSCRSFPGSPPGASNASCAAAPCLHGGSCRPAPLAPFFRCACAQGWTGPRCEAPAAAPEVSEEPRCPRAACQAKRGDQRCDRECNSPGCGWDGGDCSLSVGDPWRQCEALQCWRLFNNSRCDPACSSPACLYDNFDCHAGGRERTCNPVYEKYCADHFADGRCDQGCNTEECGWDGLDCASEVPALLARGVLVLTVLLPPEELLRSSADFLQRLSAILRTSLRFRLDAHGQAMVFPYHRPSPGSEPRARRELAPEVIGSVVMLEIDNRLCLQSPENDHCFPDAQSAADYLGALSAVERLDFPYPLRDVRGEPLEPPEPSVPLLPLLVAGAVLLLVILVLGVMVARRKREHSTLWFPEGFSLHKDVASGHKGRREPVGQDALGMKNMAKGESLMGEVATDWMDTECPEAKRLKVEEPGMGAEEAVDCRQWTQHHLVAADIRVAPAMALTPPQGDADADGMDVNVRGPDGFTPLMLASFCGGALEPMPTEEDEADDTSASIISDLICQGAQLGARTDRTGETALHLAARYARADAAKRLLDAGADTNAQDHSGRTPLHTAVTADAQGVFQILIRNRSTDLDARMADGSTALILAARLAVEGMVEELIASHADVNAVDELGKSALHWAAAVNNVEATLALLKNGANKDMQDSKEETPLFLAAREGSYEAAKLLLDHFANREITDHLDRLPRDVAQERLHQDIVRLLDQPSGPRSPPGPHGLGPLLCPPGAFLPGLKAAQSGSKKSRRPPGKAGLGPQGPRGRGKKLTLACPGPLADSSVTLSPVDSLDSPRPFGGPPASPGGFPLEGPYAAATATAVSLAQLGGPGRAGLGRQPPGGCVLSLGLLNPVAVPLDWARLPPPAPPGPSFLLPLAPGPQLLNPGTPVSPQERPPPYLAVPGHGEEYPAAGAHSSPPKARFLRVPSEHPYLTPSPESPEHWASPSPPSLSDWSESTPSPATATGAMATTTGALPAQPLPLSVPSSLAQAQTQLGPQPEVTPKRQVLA
Assay [20] can be described thus: probe aEGFR binding to arrayed compounds – biochemical, biotinylated probe, 635/667 nm fluorescence, primary screen (AID 1097).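 Also: probe is a biotinylated anti-EGFR antibody binding compounds printed on slides; score combines fluorescence near 667 nm and signal to noise of each spot.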 Particulars: small-molecule microarray, higher = more signal.

Each structure is given as a SMILES string. The source made the active and inactive calls.

As to `CC(CCN1CCCc2nc(C)c(C)cc21)=NO[C@H](C)c1cn([C@H](CO)Cc2ccccc2)nn1`, the composite z-score is -0.303 in assay [1]; 0.455 in [2]; -0.0568 in [3]; 0.545 in assay [4]; 0.531 in assay [5]; 0.0463 in [6]. Further, the composite z-score is 1.03 in assay [7]; 0.64 in [9]; -0.236 in assay [10]; 1.56 in assay [11]; 0.894 in [15]; -0.0441 in assay [17]. Further, the composite z-score in [18] stood at 0.633; in assay [19], 1.01; in assay [20] it was 0.0386. For the same molecule, the z-score was 1.53 (inactive) in [8]; 1.09 (inactive) in assay [12]; 0.374 (inactive) in assay [13]; 0.399 (inactive) in assay [14]; -0.748 (inactive) in [16].

For the molecule `C[C@@H](c1ccccc1)N1C(=O)[C@H]2[C@H]3[C@H](O)[C@H](O)CC(=NOC[C@@H](O)COCc4ccco4)[C@H]3CC[C@H]2C1=O`, the composite z-score is -0.605 in assay [1]; 2.38 in [2]; -0.212 in assay [3]; -0.363 in assay [4]; -0.206 in [5]; -0.438 in assay [6]. In addition, the composite z-score is 0.919 in assay [7]; 0.039 in [9]; -0.0994 in assay [10]; 0.559 in assay [11]; -1.07 in assay [15]; -0.0772 in assay [17]. Also, the figures for the composite z-score in assay [18], in [19] and in [20] were 0.412, -0.233 and -0.164, respectively. Also, the z-score was 0.652 (inactive) in assay [8]; 0.342 (inactive) in assay [12]; 0.453 (inactive) in assay [13]; -0.0348 (inactive) in [14]; -0.378 (inactive) in assay [16].

Turning to `C[C@H]1CC[C@@H](C(=O)O)N[C@@H]1c1cccc(N2CCCC2=O)c1`, the composite z-score in [1] was -0.304; in assay [2] it was 0.141; in assay [3] it was -0.145; in [4], 0.22; in assay [5] it was 0.408; in assay [6], -0.153. For the same molecule, the composite z-score is 0.17 in [7]; 0.149 in assay [9]; 0.107 in assay [10]; -0.344 in [11]; 0.283 in [15]; -0.0873 in assay [17]. Further, the composite z-score was 0.49 in [18], 0.408 in [19] and -0.123 in assay [20]. Moreover, the z-score in assay [8] was 0.304 (inactive); in assay [12], 0.31 (inactive); in assay [13] it was 0.0026 (inactive); in assay [14], 0.374 (inactive); in assay [16], 0.816 (inactive).

On to `CCOC(=O)CCN1C(=O)[C@H]2[C@H]3[C@H](O)[C@H](O)CC(=NNC(=O)OCC)[C@H]3CC[C@H]2C1=O`, for which the composite z-score in assay [1] is -0.264; in assay [2], 0.345; in assay [3], -0.162; in assay [4] it was -0.188; in assay [5], -0.752; in assay [6] it was 0.189. For the same molecule, the composite z-score in assay [7] was 0.54; in assay [9], 0.0166; in [10], -0.0237; in [11], 0.0158; in assay [15], 0.0756; in assay [17] it was -0.139. The composite z-score in assay [18] was 0.412; in assay [19] it was -0.818; in assay [20], -0.12. For the same molecule, the z-score in assay [8] is 0.115 (inactive); in assay [12], 0.654 (inactive); in [13] it was -1.45 (inactive); in assay [14] it was 0.305 (inactive); in assay [16], -0.637 (inactive).

For `CCN1C(=O)[C@H]2[C@H]3[C@H](O)[C@H](O)CC(=NOC[C@@H](O)COCc4ccco4)[C@H]3CC[C@H]2C1=O`, the composite z-score in [1] is -0.905; in assay [2] it was 2.38; in assay [3] it was -0.318; in assay [4], -1.68; in assay [5], -0.886; in assay [6], -0.502. In addition, the composite z-score in assay [7] is 0.456; in assay [9], -0.104; in [10], 0.0578; in assay [11], 1.21; in assay [15], 0.327; in [17] it was -0.339. In addition, the figures for the composite z-score in assay [18], in assay [19] and in assay [20] were 1.79, 0.0738 and -0.099, respectively. Further, the z-score is -0.172 (inactive) in assay [8]; -0.0365 (inactive) in assay [12]; -0.258 (inactive) in assay [13]; -0.0439 (inactive) in assay [14]; 0.316 (inactive) in assay [16].
